Measurements: PubChem BioAssay (EPA / NIEHS)
Results filed as inconclusive are left out. Activity calls are given as the source filed them. Rule for the calls: active = hit-call score of the fitted dose curve at least 0.9, where 1 is the maximum; inconclusive = response in the unintended direction; inactive = score below 0.9.

What was measured:
[1] = target: rat Glutamate, NMDA Agonist Site (GluNMDA), Grin1 (gene 24408) (UniProt P35439); experiment: NVS_LGIC_rGluNMDA_Agonist: NovaScreen (NVS) Ligand-Gated Ion Channel Assay for rat Glutamate, NMDA Agonist Site (GluNMDA) (AID 2283327)
Procedure, shortened: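 Rat forebrain membranes, radioligand binding in the agonist-site protocol; 1 h after dosing; filter-based scintillation counting. Single-concentration duplicate screen at 25 uM, then concentration-response up to 50 uM for actives; gain-of-signal vs DMSO.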

[2] = target: human Constitutive Androstane Receptor (CAR), NR1I3 (gene 9970) (UniProt Q14994); experiment: NVS_NR_hCAR_Agonist: NovaScreen (NVS) Nuclear Receptor Binding Assay for human Constitutive Androstane Receptor Agonism (CAR) (AID 2283328)
Chain of human Constitutive Androstane Receptor (CAR), NR1I3 (gene 9970) (Q14994 whole entry, looked up): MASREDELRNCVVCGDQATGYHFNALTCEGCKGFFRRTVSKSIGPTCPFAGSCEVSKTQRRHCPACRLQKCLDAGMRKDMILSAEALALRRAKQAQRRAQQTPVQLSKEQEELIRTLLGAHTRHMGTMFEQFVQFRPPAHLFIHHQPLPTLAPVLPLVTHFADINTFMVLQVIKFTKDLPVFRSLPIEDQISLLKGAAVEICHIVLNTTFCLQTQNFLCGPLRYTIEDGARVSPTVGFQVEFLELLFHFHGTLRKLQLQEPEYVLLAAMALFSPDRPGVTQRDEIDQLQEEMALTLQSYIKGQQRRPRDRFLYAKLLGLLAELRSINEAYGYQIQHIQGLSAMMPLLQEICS
Protocol: NVS_NR_hCAR_Agonist is a biochemical, single-readout assay that uses extracted gene-proteins in a cell-free assay. Measurements were taken 1 hour after chemical dosing in a 384-well plate.NVS_NR_hCAR_Agonist is one of one assay component(s) measured or calculated from the NVS_NR_hCAR_Agonist assay. It is designed to make measurements of fluorescent resonance energy transfer, a form of binding reporter, as detected with fluorescent resonance energy transfer signals by Time-Resolved Fluorescence Resonance Energy Transfer (TR-FRET) technology.Data from the assay component NVS_NR_hCAR_Agonist was analyzed into 1 assay endpoint. This assay endpoint, NVS_NR_hCAR_Agonist, was analyzed in the positive analysis fitting direction relative to DMSO as the negative control and baseline of activity. Using a type of binding reporter, gain-of-signal activity can be used to understand changes in the binding as they relate to the gene NR1I3. Furthermore, this assay endpoint can be referred to as a primary readout, because the performed assay has only produced 1 assay endpoint. To generalize the intended target to other relatable targets, this assay endpoint is annotated to the nuclear receptor intended target family, where the subfamily is non-steroidal. […]

[3] = target: human Androgen Receptor (AR), AR (gene 367) (UniProt P10275); experiment: NVS_NR_hAR: NovaScreen (NVS) Nuclear Receptor Binding Assay for human Androgen Receptor (AR) (AID 2283332)
Chain of human Androgen Receptor (AR), AR (gene 367) (P10275 whole entry, looked up): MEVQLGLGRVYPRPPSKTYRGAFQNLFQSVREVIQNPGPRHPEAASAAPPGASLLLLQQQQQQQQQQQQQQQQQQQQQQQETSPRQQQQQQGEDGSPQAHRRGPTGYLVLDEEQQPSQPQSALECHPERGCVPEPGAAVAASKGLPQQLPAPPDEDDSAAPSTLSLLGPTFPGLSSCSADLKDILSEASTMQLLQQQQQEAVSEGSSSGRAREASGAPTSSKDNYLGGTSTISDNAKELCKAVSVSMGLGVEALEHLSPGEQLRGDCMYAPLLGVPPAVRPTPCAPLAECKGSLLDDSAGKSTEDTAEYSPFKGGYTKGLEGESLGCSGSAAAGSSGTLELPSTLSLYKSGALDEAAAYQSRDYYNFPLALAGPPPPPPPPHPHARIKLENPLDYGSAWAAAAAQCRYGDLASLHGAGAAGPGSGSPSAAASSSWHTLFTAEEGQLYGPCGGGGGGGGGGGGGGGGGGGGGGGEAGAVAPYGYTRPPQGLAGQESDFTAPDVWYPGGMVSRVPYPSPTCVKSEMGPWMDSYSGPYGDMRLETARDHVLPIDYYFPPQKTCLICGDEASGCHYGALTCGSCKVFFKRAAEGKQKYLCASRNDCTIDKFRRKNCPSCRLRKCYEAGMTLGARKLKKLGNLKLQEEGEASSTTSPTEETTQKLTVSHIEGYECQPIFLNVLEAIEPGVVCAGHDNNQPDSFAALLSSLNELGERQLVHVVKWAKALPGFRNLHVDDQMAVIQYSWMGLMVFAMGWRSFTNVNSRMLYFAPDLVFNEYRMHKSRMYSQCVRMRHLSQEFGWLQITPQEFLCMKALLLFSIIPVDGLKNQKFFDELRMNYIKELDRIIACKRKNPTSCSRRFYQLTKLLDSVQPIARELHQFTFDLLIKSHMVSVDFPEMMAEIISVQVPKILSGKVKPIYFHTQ
Procedure, shortened: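 Actives from a duplicate 25 uM single-point screen went on to concentration series. Read-out after 20 h was scintillation counting of displaced radioligand in LnCAP extract, with DMSO as baseline.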

NC(=Nc1ccccc1)Nc1ccccc1
outcome [1]: inactive

CN(C)CCCN1c2ccccc2Sc2ccc(Cl)cc21
AC50 [1]: 25 µM (active)

CC(C)OC(=O)C(C)(C)Oc1ccc(C(=O)c2ccc(Cl)cc2)cc1
outcome [2]: inactive

Cc1cc(SC2=C(O)C[C@@](CCc3ccc(N)cc3)(C(C)C)OC2=O)c(C(C)(C)C)cc1CO
AC50 [3]: 9.33 µM (active)
